Results from PubChem BioAssay AID1159580 (chemical genetic matrix, 2015).
The whole screen tested about 5,500 compounds, of which about 2,000 (36%) were called active. Another 18% or so got no clear call; they are omitted. Cut-off read from the data, not from the text of the source: active = normalized growth mostly below about 0.91 (no sharp cut-off); inconclusive = no clear call, values can overlap the other calls; inactive = mostly above about 0.92. The list shows a part of the results.

Experiment: chemical genetic growth profiling, strain panel (AID 1159580);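 note: tested at 20 µM; growth read once vehicle control cultures reached saturation at 30 °C; 1 = growth at the plate median or of vehicle wells; lower values mean less growth of the strain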
Conditions: growth OD

Measured: normalized growth

O=[N+]([O-])c1ccc(OCCO)c([N+](=O)[O-])c1
inactive: S. cerevisiae deletion strains, locus YAL013W, strain DEP1, stronger effect = lower value 1 | S. cerevisiae deletion strains, locus YBR229C, strain ROT2, stronger effect = lower value 0.978 | S. cerevisiae deletion strains, locus YCL061C, strain MRC1, stronger effect = lower value 1.04 | S. cerevisiae deletion strains, locus YDL101C, strain DUN1, stronger effect = lower value 1.01 | S. cerevisiae deletion strains, locus YDR150W, strain NUM1, stronger effect = lower value 0.981 | S. cerevisiae deletion strains, locus YEL061C, strain CIN8, stronger effect = lower value 0.954 | S. cerevisiae deletion strains, locus YGR078C, strain PAC10, stronger effect = lower value 1.02 | S. cerevisiae deletion strains, locus YHR030C, strain SLT2, stronger effect = lower value 1.23 | S. cerevisiae deletion strains, locus YHR087W, strain rtc3, stronger effect = lower value 0.991 | S. cerevisiae deletion strains, locus YJL187C, strain SWE1, stronger effect = lower value 0.991 | S. cerevisiae deletion strains, locus YJR043C, strain POL32, stronger effect = lower value 1.01 | S. cerevisiae deletion strains, locus YJR075W, strain HOC1, stronger effect = lower value 1.03 | S. cerevisiae deletion strains, locus YKL190W, strain CNB1, stronger effect = lower value 1 | S. cerevisiae deletion strains, locus YLR039C, strain RIC1, stronger effect = lower value 1.18 | S. cerevisiae deletion strains, locus YLR058C, strain SHM2 (second series), stronger effect = lower value 0.998 | S. cerevisiae deletion strains, locus YLR085C, strain ARP6, stronger effect = lower value 1 | S. cerevisiae deletion strains, locus YLR262C, strain YPT6, stronger effect = lower value 1.14 | S. cerevisiae deletion strains, locus YML094W, strain GIM5, stronger effect = lower value 1 | S. cerevisiae deletion strains, locus YMR219W, strain ESC1, stronger effect = lower value 0.993 | S. cerevisiae deletion strains, locus YMR263W, strain SAP30, stronger effect = lower value 1.01 | S. cerevisiae deletion strains, locus YNL153C, strain GIM3, stronger effect = lower value 1.01 | S. cerevisiae deletion strains, locus YNL298W, strain CLA4 (second series), stronger effect = lower value 0.987 | S. cerevisiae deletion strains, locus YNL322C, strain KRE1, stronger effect = lower value 0.982 | S. cerevisiae deletion strains, locus YNR030W, strain Alg12, stronger effect = lower value 0.997 | S. cerevisiae deletion strains, locus YOL006C, strain TOP1, stronger effect = lower value 1.01 | S. cerevisiae deletion strains, locus YPL055C, strain LGE1, stronger effect = lower value 0.989 | S. cerevisiae deletion strains, locus YPL241C, strain CIN2, stronger effect = lower value 0.996 | S. cerevisiae deletion strains, locus YPR135W, strain CTF4, stronger effect = lower value 1.11 | S. cerevisiae strains, strain wild type, stronger effect = lower value 0.986
